{"source": "ChEMBL document CHEMBL3433997", "about": "“St. Jude Leishmania screening dataset” (2016)"}
{"molecular_target": "Solute carrier family 2, facilitated glucose transporter member 1 (Homo sapiens) (UniProt P11166)", "sequence (P11166 whole entry)": "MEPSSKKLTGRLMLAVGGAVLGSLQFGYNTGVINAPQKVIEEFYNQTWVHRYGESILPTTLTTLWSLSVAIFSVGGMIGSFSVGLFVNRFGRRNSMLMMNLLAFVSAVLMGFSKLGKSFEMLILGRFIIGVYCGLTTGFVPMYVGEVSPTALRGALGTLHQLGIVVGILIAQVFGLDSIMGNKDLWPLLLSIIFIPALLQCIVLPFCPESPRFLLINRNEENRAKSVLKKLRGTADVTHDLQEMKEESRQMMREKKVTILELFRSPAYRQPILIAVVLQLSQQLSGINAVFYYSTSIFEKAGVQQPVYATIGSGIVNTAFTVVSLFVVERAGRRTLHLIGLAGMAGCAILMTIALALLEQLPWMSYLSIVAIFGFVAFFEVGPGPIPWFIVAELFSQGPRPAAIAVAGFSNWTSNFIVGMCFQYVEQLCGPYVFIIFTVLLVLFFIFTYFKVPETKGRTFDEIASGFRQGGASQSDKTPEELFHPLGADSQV", "experiment": "ST_JUDE_LEISH: Cytotoxicity at 2uM final concentration against transgenic Leishmania Mexicana promastigotes LmGLUT1 that are glucose transport deficient and complemented with the human glucose transporter GLUT1. Activity is measured by DNA content using SYBR green in vitro", "assay_type": "functional", "units": {"inhibition": "%"}}
{"molecule": "Cc1ccc2c(=O)n(C)c(=O)n(C)c2n1", "inhibition": 6.05}
{"molecule": "CCc1cc(=O)[nH]c(-n2nc(C)cc2NC(=O)CC(c2ccccc2)c2ccccc2)n1", "inhibition": 11.2}
{"molecule": "Cc1ccc(Nc2nc(N)c3ccccc3n2)cc1", "inhibition": 22}
{"molecule": "Cc1c(C(=O)Nc2cc(Sc3ccc(F)cc3)cc([N+](=O)[O-])c2)sc2ncn(Cc3ccccc3F)c(=O)c12", "inhibition": 9.44}
{"molecule": "COc1cccc(NC(=O)Nc2ccc(Nc3nc(C)cc(N(C)C)n3)cc2)c1", "inhibition": 2.46}
{"molecule": "CC1(C)Cc2c([nH]c3ccccc23)C(CCCCCCCCC2=NC(C)(C)Cc3c2[nH]c2ccccc32)=N1", "inhibition": 8.46}
{"molecule": "COc1ccc2c(=O)ccn(CCN3CCC(NCc4ccc5c(n4)NC(=O)CS5)CC3)c2c1", "inhibition": 3.6}
{"molecule": "CCOc1ccc(S(=O)(=O)N(C)c2ccc(OCC(=O)Nc3nccs3)cc2)cc1", "inhibition": 5.83}
{"molecule": "COc1ccc(Cc2c(C)nc3nc(N)nc(N)c3c2C)cc1OC", "inhibition": 13.6}
{"molecule": "CCCCCCn1c(Sc2ccc(C#N)c([N+](=O)[O-])c2)nnc1-c1cccc(Cl)c1", "inhibition": 3.22}
{"molecule": "CCn1c(-c2nonc2N)nc2c(-c3cccc(NC(=O)Nc4cccc(OC)c4)c3)ncc(OCCCN)c21", "inhibition": 0.06}
{"molecule": "Fc1cccc(COc2ccc(Nc3ncnc4sc(C#Cc5ncc[nH]5)cc34)cc2Cl)c1", "inhibition": 0.39}
{"molecule": "COc1ccc(NC(=O)Nc2cccc(-c3ccncc3)c2)cc1N1CCN(C)CC1", "inhibition": 6.92}
{"molecule": "Cc1cccc(-c2nc(Nc3ccncc3)c3ccc([N+](=O)[O-])cc3n2)n1", "inhibition": 5.77}
{"molecule": "CCCCCCCn1c(=N)n(CC(O)c2ccc(Cl)c(Cl)c2)c2ccccc21", "note": "(stereo not given)", "inhibition": 8.14}
{"molecule": "CC(C)CN1C(=O)C(c2ccc(F)c(F)c2)=C(O)C1c1ccccc1", "note": "(stereo not given)", "inhibition": 1.97}
{"molecule": "CS(=O)(=O)Nc1ccc(OCCCCCCOc2ccc(NS(C)(=O)=O)cc2)cc1", "inhibition": 1.48}
{"molecule": "C=C(C)COc1ccc(-c2n[nH]c(C(F)(F)F)c2-c2ccccc2OC)c(O)c1", "inhibition": 8.67}
{"molecule": "CCn1ccc2c(N3CCCS3(=O)=O)cc(C(=O)N[C@@H](Cc3ccccc3)[C@H](O)CNC(C)(C)c3cccc(OC)c3)cc21", "inhibition": 0.43}
{"molecule": "COc1ccc2nc(C)cc(N/N=C/c3ccccc3[N+](=O)[O-])c2c1", "inhibition": 2.3}
{"molecule": "CCc1cn(CC(=O)N(CCOc2ccc(-c3ccc(C(F)(F)F)cc3)cc2)CCN(CC)CC)c(SCc2ccc(F)cc2)nc1=O", "inhibition": 0.38}
{"molecule": "O=C(Nc1cccc(-c2cccc(-c3nc4cc(C(F)(F)F)ccc4[nH]3)c2)c1)Nc1ccc(F)c(F)c1F", "inhibition": -0.38}
{"molecule": "Cc1ccc(O)cc1Nc1ccnc2cc(-c3csc(CN(C)CCN(C)C)n3)ccc12", "inhibition": -0.07}
{"molecule": "COc1cc(NC(=O)Nc2ccc([N+](=O)[O-])cc2OC)c(OC)cc1Cl", "inhibition": 16.6}
{"molecule": "CCCNC(=O)CN1CN(c2ccccc2)C2(CCN(C(=O)c3ccc(C(C)(C)C)cc3)CC2)C1=O", "inhibition": -0.42}
{"molecule": "CN(C)Cc1cccc2nc(-c3csc(Cc4cc(Cl)ccc4OCc4ccccc4)n3)[nH]c12", "inhibition": 6.3}
{"molecule": "CS(=O)(=O)NCCCNCc1cccc(-c2csc(-c3nc4ccccc4[nH]3)c2)c1", "inhibition": -0.84}
{"molecule": "CCN(CC)CCN(Cc1ccc(-c2ccc(C(F)(F)F)cc2)cc1)C(=O)Cn1c(CCc2cccc(F)c2F)nc(=O)c2ccc(C(F)(F)F)cc21", "inhibition": 1.5}
{"molecule": "CCCC(C)Nc1nc(C)cc(N[C@@H](CC(C)C)C(=O)NCCc2ccccc2)n1", "note": "(stereo not given in full)", "inhibition": 7.28}
{"molecule": "COc1ccc2nccc([C@@H](O)CN3CCC(NCc4cc5cc(OC(F)(F)F)ccc5[nH]4)CC3)c2c1", "inhibition": 9.94}
{"molecule": "COc1cc2nc(NCCc3ccccc3)nc(NCc3cnn(C)c3C)c2cc1OC", "inhibition": 9.47}
{"molecule": "Cc1cc(N(C)CCCN(C)C)nc(Nc2ccc(Br)cc2)n1", "inhibition": 0.19}
{"molecule": "COc1ccc(CSC2CCCCC23NC(=S)NC3=S)cc1", "note": "(stereo not given)", "inhibition": 4.42}
{"molecule": "CCc1nc2ccc(C(=O)OC)nc2n1Cc1ccc2oc(-c3ccccc3N)c(Br)c2c1", "inhibition": 2.91}
{"molecule": "COc1cc(C(=O)NCCCN2CCN(c3cccc(Cl)c3)CC2)ccc1-c1cc2cc(Cl)c(Cl)cc2[nH]1", "inhibition": 4.57}
{"molecule": "CN1CCN(CCCN(Cc2cccc(-c3ccc(CNC4CCCC4)cc3)c2)C(=O)CCC2CCCC2)CC1", "inhibition": 17.4}
{"molecule": "O=C(NCC1CCN(CCN2CCc3ccc4c(c3C2)OCO4)CC1)c1ccc(-c2ccc(C(F)(F)F)cc2)cc1", "inhibition": 2.17}
{"molecule": "COc1ccc(Nc2nccc(-c3c(-c4cccc(NC(=O)c5c(F)cccc5F)c4)nn4ccccc34)n2)cc1Cl", "inhibition": 0.2}
{"molecule": "Cc1cc(-c2ccc(S(=O)(=O)Nc3cc4c(cc3OC(C)C)CCN(C)CC4)cc2)ccc1Cl", "inhibition": -2.82}
{"molecule": "Cc1cc2nc(-c3ccc(/C=C/C(=O)NC4CCN(Cc5ccccc5)CC4)cc3)[nH]c2cc1C", "inhibition": 0.58}
{"molecular_target": "Hexose transporter 1 (Plasmodium falciparum) (UniProt O97467)", "experiment": "ST_JUDE_LEISH: Cytotoxicity at 2uM final concentration against transgenic Leishmania Mexicana promastigotes LmPfHT that are glucose transport deficient and complemented with the Plasmodium falciparum hexose transporter. Activity is measured by DNA content using SYBR green in vitro", "assay_type": "functional", "units": {"inhibition": "%"}}
{"molecule": "Cc1ccc2c(=O)n(C)c(=O)n(C)c2n1", "inhibition": 2.94}
{"molecule": "CCc1cc(=O)[nH]c(-n2nc(C)cc2NC(=O)CC(c2ccccc2)c2ccccc2)n1", "inhibition": 15.2}
{"molecule": "Cc1ccc(Nc2nc(N)c3ccccc3n2)cc1", "inhibition": 17.5}
{"molecule": "Cc1c(C(=O)Nc2cc(Sc3ccc(F)cc3)cc([N+](=O)[O-])c2)sc2ncn(Cc3ccccc3F)c(=O)c12", "inhibition": 9.11}
{"molecule": "COc1cccc(NC(=O)Nc2ccc(Nc3nc(C)cc(N(C)C)n3)cc2)c1", "inhibition": 1.22}
{"molecule": "CC1(C)Cc2c([nH]c3ccccc23)C(CCCCCCCCC2=NC(C)(C)Cc3c2[nH]c2ccccc32)=N1", "inhibition": 6.32}
{"molecule": "COc1ccc2c(=O)ccn(CCN3CCC(NCc4ccc5c(n4)NC(=O)CS5)CC3)c2c1", "inhibition": 2.3}
{"molecule": "CCOc1ccc(S(=O)(=O)N(C)c2ccc(OCC(=O)Nc3nccs3)cc2)cc1", "inhibition": 0.61}
{"molecule": "COc1ccc(Cc2c(C)nc3nc(N)nc(N)c3c2C)cc1OC", "inhibition": 15}
{"molecule": "CCCCCCn1c(Sc2ccc(C#N)c([N+](=O)[O-])c2)nnc1-c1cccc(Cl)c1", "inhibition": 9.17}
{"molecule": "CCn1c(-c2nonc2N)nc2c(-c3cccc(NC(=O)Nc4cccc(OC)c4)c3)ncc(OCCCN)c21", "inhibition": 2.8}
{"molecule": "Fc1cccc(COc2ccc(Nc3ncnc4sc(C#Cc5ncc[nH]5)cc34)cc2Cl)c1", "inhibition": -0.11}
{"molecule": "COc1ccc(NC(=O)Nc2cccc(-c3ccncc3)c2)cc1N1CCN(C)CC1", "inhibition": 7.39}
{"molecule": "Cc1cccc(-c2nc(Nc3ccncc3)c3ccc([N+](=O)[O-])cc3n2)n1", "inhibition": 7.55}
{"molecule": "CCCCCCCn1c(=N)n(CC(O)c2ccc(Cl)c(Cl)c2)c2ccccc21", "note": "(stereo not given)", "inhibition": 7.92}
{"molecule": "CC(C)CN1C(=O)C(c2ccc(F)c(F)c2)=C(O)C1c1ccccc1", "note": "(stereo not given)", "inhibition": 4.04}
{"molecule": "CS(=O)(=O)Nc1ccc(OCCCCCCOc2ccc(NS(C)(=O)=O)cc2)cc1", "inhibition": 3.08}
{"molecule": "C=C(C)COc1ccc(-c2n[nH]c(C(F)(F)F)c2-c2ccccc2OC)c(O)c1", "inhibition": 6.88}
{"molecule": "CCn1ccc2c(N3CCCS3(=O)=O)cc(C(=O)N[C@@H](Cc3ccccc3)[C@H](O)CNC(C)(C)c3cccc(OC)c3)cc21", "inhibition": 2.4}
{"molecule": "COc1ccc2nc(C)cc(N/N=C/c3ccccc3[N+](=O)[O-])c2c1", "inhibition": 2.99}
{"molecule": "CCc1cn(CC(=O)N(CCOc2ccc(-c3ccc(C(F)(F)F)cc3)cc2)CCN(CC)CC)c(SCc2ccc(F)cc2)nc1=O", "inhibition": 0.65}
{"molecule": "O=C(Nc1cccc(-c2cccc(-c3nc4cc(C(F)(F)F)ccc4[nH]3)c2)c1)Nc1ccc(F)c(F)c1F", "inhibition": -0.91}
{"molecule": "Cc1ccc(O)cc1Nc1ccnc2cc(-c3csc(CN(C)CCN(C)C)n3)ccc12", "inhibition": -0.87}
{"molecule": "COc1cc(NC(=O)Nc2ccc([N+](=O)[O-])cc2OC)c(OC)cc1Cl", "inhibition": 9.29}
{"molecule": "CCCNC(=O)CN1CN(c2ccccc2)C2(CCN(C(=O)c3ccc(C(C)(C)C)cc3)CC2)C1=O", "inhibition": 1.19}
{"molecule": "CN(C)Cc1cccc2nc(-c3csc(Cc4cc(Cl)ccc4OCc4ccccc4)n3)[nH]c12", "inhibition": 3.36}
{"molecule": "CS(=O)(=O)NCCCNCc1cccc(-c2csc(-c3nc4ccccc4[nH]3)c2)c1", "inhibition": -0.51}
{"molecule": "CCN(CC)CCN(Cc1ccc(-c2ccc(C(F)(F)F)cc2)cc1)C(=O)Cn1c(CCc2cccc(F)c2F)nc(=O)c2ccc(C(F)(F)F)cc21", "inhibition": 1.49}
{"molecule": "CCCC(C)Nc1nc(C)cc(N[C@@H](CC(C)C)C(=O)NCCc2ccccc2)n1", "note": "(stereo not given in full)", "inhibition": 6.41}
{"molecule": "COc1ccc2nccc([C@@H](O)CN3CCC(NCc4cc5cc(OC(F)(F)F)ccc5[nH]4)CC3)c2c1", "inhibition": 10.4}
{"molecule": "COc1cc2nc(NCCc3ccccc3)nc(NCc3cnn(C)c3C)c2cc1OC", "inhibition": 8.36}
{"molecule": "Cc1cc(N(C)CCCN(C)C)nc(Nc2ccc(Br)cc2)n1", "inhibition": 2.58}
{"molecule": "COc1ccc(CSC2CCCCC23NC(=S)NC3=S)cc1", "note": "(stereo not given)", "inhibition": 1.41}
{"molecule": "CCc1nc2ccc(C(=O)OC)nc2n1Cc1ccc2oc(-c3ccccc3N)c(Br)c2c1", "inhibition": 2.33}
{"molecule": "COc1cc(C(=O)NCCCN2CCN(c3cccc(Cl)c3)CC2)ccc1-c1cc2cc(Cl)c(Cl)cc2[nH]1", "inhibition": 4.17}
{"molecule": "CN1CCN(CCCN(Cc2cccc(-c3ccc(CNC4CCCC4)cc3)c2)C(=O)CCC2CCCC2)CC1", "inhibition": 8.03}
{"molecule": "O=C(NCC1CCN(CCN2CCc3ccc4c(c3C2)OCO4)CC1)c1ccc(-c2ccc(C(F)(F)F)cc2)cc1", "inhibition": 4.3}
{"molecule": "COc1ccc(Nc2nccc(-c3c(-c4cccc(NC(=O)c5c(F)cccc5F)c4)nn4ccccc34)n2)cc1Cl", "inhibition": 1.51}
{"molecule": "Cc1cc(-c2ccc(S(=O)(=O)Nc3cc4c(cc3OC(C)C)CCN(C)CC4)cc2)ccc1Cl", "inhibition": -1.99}
{"molecule": "Cc1cc2nc(-c3ccc(/C=C/C(=O)NC4CCN(Cc5ccccc5)CC4)cc3)[nH]c2cc1C", "inhibition": -0.75}
